From PubChem BioAssay (NCATS)
Records with an inconclusive call do not appear. The source made the active and inactive calls. Unless noted, calls come from the whole dose curve.

Key:
[1] = qHTS for Inhibitors of the Functional Ribonucleoprotein Complex (vRNP) of Lassa (LASV) Arenavirus: LASV Primary Screen - GLuc reporter signal (AID 1347082; calls by dose curve; tested in HEK293 reporter line; note: nearly all actives have a fitted effect of over 60% in size)
[2] = qHTS for Inhibitors of the Functional Ribonucleoprotein Complex (vRNP) of Lassa (LASV) Arenavirus: Viability assay - alamar blue signal for LASV Primary Screen (AID 1347083; calls by dose curve; tested in HEK293 reporter line; note: nearly all actives have a fitted effect of over 80% in size)
[3] = qHTS for Inhibitors of the Functional Ribonucleoprotein Complex (vRNP) of Lymphocytic Choriomeningitis Arenaviruses (LCMV): Viability assay - alamar blue signal for LCMV Primary Screen (AID 1347085; calls by dose curve; tested in HEK293 reporter line; note: nearly all actives have a fitted effect of over 80% in size)
[4] = target: Nucleoprotein (Lymphocytic choriomeningitis virus (strain Armstrong)) (UniProt P09992); assay: qHTS for Inhibitors of the Functional Ribonucleoprotein Complex (vRNP) of Lymphocytic Choriomeningitis Arenaviruses (LCMV): LCMV Primary Screen - GLuc reporter signal (AID 1347086); note: nearly all actives have a fitted effect of over 70% in size

Measured: Potency
Potency is the fitted concentration of half-maximal effect.

Nucleoprotein (Lymphocytic choriomeningitis virus (strain Armstrong)), sequence (P09992 whole entry, looked up): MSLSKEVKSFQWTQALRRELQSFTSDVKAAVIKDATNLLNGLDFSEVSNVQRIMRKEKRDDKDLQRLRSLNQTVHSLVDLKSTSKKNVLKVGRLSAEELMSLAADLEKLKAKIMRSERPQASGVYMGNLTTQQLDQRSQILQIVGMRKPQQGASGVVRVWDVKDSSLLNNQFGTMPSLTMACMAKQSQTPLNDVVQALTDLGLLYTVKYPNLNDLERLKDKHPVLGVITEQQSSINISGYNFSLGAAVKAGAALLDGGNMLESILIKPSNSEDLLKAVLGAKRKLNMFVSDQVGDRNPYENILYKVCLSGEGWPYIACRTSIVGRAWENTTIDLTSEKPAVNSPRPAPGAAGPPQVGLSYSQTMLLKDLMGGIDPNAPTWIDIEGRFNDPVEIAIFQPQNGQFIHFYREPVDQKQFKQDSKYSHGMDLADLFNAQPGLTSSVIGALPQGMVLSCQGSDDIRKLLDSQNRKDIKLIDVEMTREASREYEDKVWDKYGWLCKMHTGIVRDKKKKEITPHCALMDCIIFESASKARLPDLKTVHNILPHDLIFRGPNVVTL

O=C(C=Cc1ccc(/C=C/C(=O)Nc2ccc(C3=NCCN3)cc2)cc1)Nc1ccc(C2=NCCN2)cc1
inactive: all assays above

CCOC(=O)c1c(C)n(C)c2ccc(O)cc12
inactive: all assays above

O=C(O)Cc1ccccc1Oc1ccc(Cl)cc1Cl
inactive: all assays above

COc1c(C)cnc(Cn2cnc3c(Cl)nc(N)nc32)c1C
active: [1] 1370 nM | [2] 611 nM | [3] 685 nM | [4] 344 nM

Cn1c2cc(S(C)=O)sc2c2cnn(Cc3cccc(N)c3)c(=O)c21 (stereo not given)
inactive: all assays above

CCN1CCc2nc(N)oc2CC1
inactive: all assays above

CN1C(=O)CC[C@H]1c1cccnc1
inactive: all assays above

COc1cc(S(N)(=O)=O)cc(C(=O)O)c1OC
inactive: all assays above

CN1Cc2cc(C(=O)N3CCC(C4CCNCC4)CC3)ccc2N[C@@H](CC(=O)O)C1=O
inactive: all assays above

COc1ccccc1O
inactive: all assays above

CCCCCCCCOc1ccc(C(=O)c2ccccc2)c(O)c1
inactive: all assays above

COc1ccc(C=Cc2cc(OC)c(OC)c(OC)c2)cc1O
inactive: all assays above

CC(C)(C)COc1ccc(-n2cc(C(=O)O)cn2)cc1C#N
inactive: all assays above

CC1(C)SCCN(S(=O)(=O)c2ccc(OCC#CCO)cc2)[C@@H]1C(=O)NO
inactive: all assays above

N[C@H]1C(O)O[C@H](CO)[C@@H](O)[C@@H]1O (stereo not given in full)
inactive: all assays above

CC(C)c1ccccc1Cc1cc(C(=O)Nc2ccc(S(=O)(=O)c3ccccc3C(C)(C)C)cc2)c(O)c(O)c1O
active: [1] 21700 nM | [2] 19300 nM | [3] 24300 nM | [4] 24300 nM

O=C1[C@H](Cc2ccc(O)cc2)N2C(=O)CCN(C(=O)NCc3ccccc3)[C@H]2CN1Cc1cccc2ccccc12
active: [1] 19300 nM | [2] 19300 nM | [3] 24300 nM | [4] 19300 nM

OCCC#Cc1nc(-c2ccc(F)cc2)c(-c2ccncc2)n1CCCc1ccccc1
inactive: all assays above

COc1ccccc1N1CCN(CC(O)COc2cc(OC)c(OC)c(OC)c2)CC1 (stereo not given)
inactive: all assays above

Nc1nc2c(ncn2CCC(CO)CO)c(=O)[nH]1
inactive: all assays above

O=C(C=Cc1cccnc1)NCCCCC1CCN(C(=O)c2ccccc2)CC1
active: [1] 68.5 nM | [2] 61.1 nM | [3] 38.5 nM | [4] 38.5 nM

[O-][n+]1cccc(CO)c1
inactive: all assays above

O=C(NC1CCNCC1)c1[nH]ncc1NC(=O)c1c(Cl)cccc1Cl
active: [1] 3430 nM | [2] 769 nM | [3] 968 nM | [4] 1930 nM

CC(C)(C)c1nnc(NS(=O)(=O)c2ccccc2)s1
inactive: all assays above

CC(=O)Nc1ccc(O)cc1
inactive: all assays above

CCNC(=O)c1noc(-c2cc(C(C)C)c(O)cc2O)c1-c1ccc(CN2CCOCC2)cc1
active: [1] 611 nM | [2] 273 nM | [3] 544 nM | [4] 306 nM

O=C1NS(=O)(=O)c2ccccc21
inactive: all assays above

Oc1cccc(-c2nc(N3CCOCC3)c3oc4ncccc4c3n2)c1
active: [1] 993 nM | [2] 885 nM | [3] 1400 nM | [4] 1400 nM

CC(=O)NCCC(=O)N[C@@H](CCC(N)=O)C(=O)N[C@@H](CO)C(=O)N[C@@H](CCC(N)=O)C(=O)N[C@@H](CCC(N)=O)C(=O)N[C@H](C(=O)N[C@@H](Cc1ccccc1)C(=O)N[C@]1(C)CCCCCCC=CCCC[C@@](C)(C(=O)N[C@@H](CCC(N)=O)C(=O)N[C@@H](CC(N)=O)C(N)=O)NC(=O)[C@H](CC(C)C)NC(=O)[C@H](CC(C)C)NC(=O)[C@@H](CCCNC(=N)N)NC(=O)[C@H](Cc2c[nH]c3ccccc23)NC(=O)[C@H](CC(C)C)NC(=O)[C@H](CC(N)=O)NC1=O)[C@H](C)O
inactive: all assays above

C=CCn1c(=O)c2cnc(Nc3ccc(N4CCN(C)CC4)cc3)nc2n1-c1cccc(C(C)(C)O)n1
active: [1] 685 nM | [2] 172 nM | [3] 611 nM | [4] 968 nM

S=c1[nH]c2ccccc2s1
inactive: all assays above

CCOc1cc(NC(C)=O)ccc1C(=O)OC
inactive: all assays above

OCc1ccccn1
inactive: all assays above

OC[C@H]1O[C@@H](n2cnc3c2NC=NC[C@@H]3O)C[C@H]1O
inactive: all assays above

CCC(=O)N1CCN(c2ccc(-n3c(=O)ccc4cnc5ccc(-c6cnc7ccccc7c6)cc5c43)cc2C(F)(F)F)CC1
active: [1] 38.5 nM | [2] 15.3 nM | [3] 27.3 nM | [4] 68.5 nM

CCCCC(CC)COC(=O)/C=C/c1ccc(OC)cc1 (stereo not given)
inactive: all assays above

CCN1CCN(c2cc3c(cc2F)c(=O)c(C(=O)O)cn3C2CC2)CC1
inactive: all assays above

COc1ccc(CCN(C)CCCOc2ccc(S(=O)(=O)c3[nH]c4ccccc4c3C(C)C)cc2)cc1OC
inactive: all assays above

CCN1CCN(Cc2ccc(-c3cc4c(N[C@H](C)c5ccccc5)ncnc4[nH]3)cc2)CC1
active: [2] 7.7 nM
inactive: all other assays above

O=C(Nc1cccc(Cl)c1)Nc1ncc(CCNc2ncnc3ccsc23)s1
inactive: all assays above

CC(C)(C)c1cc(C(=O)O)c(NC(=O)Nc2ccc3[nH]ncc3c2)s1
inactive: all assays above

CN1CCN(c2c(F)cc3c(=O)c(C(=O)O)cn4c3c2OCN4C)CC1
inactive: all assays above

CN(C)C1CCN(C(=O)c2ccc(NC(=O)Nc3nc(N4CCOCC4)nc(N4CCOCC4)n3)cc2)CC1
active: [1] 243 nM | [2] 68.5 nM | [3] 61.1 nM | [4] 96.8 nM

COc1nc(-c2ccc3c(c2)OCO3)n(-c2ccc(NC(=O)CSc3ccccc3)cc2)n1
inactive: all assays above

Cc1cccc(-c2nn(C(=S)Nc3ccccc3)cc2-c2ccnc3ccccc23)n1
inactive: all assays above
